Test results as given in PubChem BioAssay (NCI).
Compounds without any hit were thinned out: in the full panel of roughly 83,000, 20% have a hit.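 Single-dose data. Exposure time 48 hours. Values below 10 considered active.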 Activity calls are given as the source filed them.

Each compound was assayed on RXF 393 renal (assay: NCI-60 one-dose screen, 48 h (100 = growth as untreated, 0 = no growth, -100 = all killed)). Conditions: 10 µM unless noted.

Row | SMILES | growth
1 | COc1cc(NC(=O)CSc2nc3ccc(Cl)cc3c(=O)n2-c2ccc(F)cc2)cc(OC)c1OC | 80.2% (inactive)
2 | Cc1ccc(C(=O)Nc2ccc(CN3CCN(C)CC3)c(C(F)(F)F)c2)cc1C#Cc1cnc(N)c2ccc(F)cc12 | -90.8% (active)
3 | FC(F)(F)c1cccc(-c2[nH]ncc2-c2nnnn2-c2ccccc2)c1 | -20.4% (active)
4 | COc1cc(CCNc2cnc3cc(N)cc(N)c3n2)cc(OC)c1 | 114% (inactive)
5 | CCOC(=O)CNS(=O)(=O)CC(=O)c1ccccc1 | 117% (inactive)
6 | O=C(Nc1ccc(Cl)cn1)C1(c2ccccc2)CCCCC1 | -1.25% (active)
7 | Brc1c(-c2ccncc2)nc2n1CCS2 | 84.6% (inactive)
8 | O=C(Nc1cccc(Cn2c(=O)[nH]c3ccc(Oc4ncccn4)cc3c2=O)c1)c1ccc(Cl)cc1 | 51.4% (inactive)
9 | CC(=O)c1cc(Nc2cc(C)nc(N)n2)cc(C(C)=O)c1 | 108% (inactive)
10 | O=C(Nc1cccc(Cn2c(=O)[nH]c3ccc(Oc4ncccn4)cc3c2=O)c1)c1cc(Cl)cc(Cl)c1 | 31.9% (inactive)
11 | CC(C)(C)OC(=O)N1C/C(=C\c2ccccc2)C(=O)/C(=C/c2ccccc2)C1 | 102% (inactive)
12 | Nc1cc(N)c2nc(-c3ccccc3)c(NCCc3ccc(Cl)c(Cl)c3)nc2c1 | -94.3% (active)
13 | O=C(Nn1cnc2ccccc21)N1CCCC1 | 109% (inactive)
14 | O=C(Nc1cccc(Cn2c(=O)[nH]c3ccc(Oc4ncccn4)cc3c2=O)c1)c1cccc(F)c1 | 87.1% (inactive)
15 | O=C1NCCN1/N=C/c1c(Cl)nc2n1CCS2 | 150% (inactive)
16 | CC(=O)N1N=C(c2ccc(Cl)cc2)CC1c1cn(-c2ccccc2)nc1-c1ccc([N+](=O)[O-])cc1 (stereo unspecified) | 135% (inactive)
17 | Cc1c([C@H](C(Cl)Cl)[C@H](O)[C@H]2C[C@H](C)C(=O)O2)ccc2c1C(=O)[C@H]1[C@H]2C[C@@H](Br)[C@@]23O[C@@H](CO[C@H]2O)CC13C (stereo partly specified) | 15.5% (inactive)
18 | CCCCCC(=C/c1ccccc1)/C=N/N=C(N)N | -31.3% (active)
19 | COc1cc2oc(-c3ccc(NC(=O)c4ccccc4)cc3)cc(=O)c2c(OC)c1OC | 90.2% (inactive)
20 | N#Cc1c(N)nc(Nc2nc3ccccc3[nH]2)nc1-c1ccc(Cl)cc1 | 114% (inactive)

Row | SMILES | growth
21 | COc1cc(N)c2nccc(C)c2c1OC | -4.59% (active)
22 | Cc1ccc(C(=O)NN)cc1 | 103% (inactive)
23 | COc1cc(OC)c2c(=O)cc(-c3ccccc3)oc2c1 | 99.8% (inactive)
24 | C/C=C(/C)C(=O)OC1C=C(CO)C(=O)C(OC(=O)/C(C)=C\C)C1C(C)C (stereo unspecified) | -79.2% (active)
25 | Cc1nn(-c2ccccc2)c(N)c1N=C1NC(=O)/C(=C/c2ccc(Cl)cc2)S1 | 109% (inactive)
26 | COCC(=O)NNc1[nH]c(-c2ccc(OC)cc2)cc1C#N | 114% (inactive)
27 | Cc1ncc(C(=O)Nc2ccc(CN3CCN(C)CC3)c(C(F)(F)F)c2)cc1C#Cc1cnc(NC2CC2)c2ncccc12 | -90.6% (active)
28 | CCCOC(=O)c1c(C)n(C)c2scc[n+]12 | 67.8% (inactive)
29 | Cc1ccc2c(O)c(O)cc(NC(C)CCCN)c2n1 (stereo unspecified) | 93.3% (inactive)
30 | CC(=O)N(N=O)c1ccc([N+](=O)[O-])cc1Cl | 83.9% (inactive)
31 | Cc1ccc2c(c1)C(=O)CCS2 | 115% (inactive)
32 | O=C(O)/C(Br)=C/c1c[nH]c2ccc(Br)cc12 | 109% (inactive)
33 | COc1ccc(-n2nnnc2-c2cn[nH]c2C(F)(F)F)cc1 | -6.74% (active)
34 | COc1ccc(C2C3(C#N)C(N)=NC(=C(C#N)C#N)C23C#N)cc1OC (stereo unspecified) | 96.8% (inactive)
35 | CCOC(=O)c1cc(-c2ccc(OC)cc2)[nH]c1NNC(=O)CCOC | 104% (inactive)
36 | O=C(NCCCl)Nc1nccnc1OCc1ccc(F)cc1 | 109% (inactive)
37 | CC1=C(C)C(=O)C(C(C)C2=C(C)C(=O)C(C)=C(C)C2=O)=C(C)C1=O | 11.3% (inactive)
38 | COc1cc(NC(C)CCCN)c2nccc(C)c2c1OC (stereo unspecified) | 164% (inactive)
39 | COc1cc2c(c(OC)c1OC)C(=O)CC(c1cccc(C(=O)Nc3cccc(Br)c3)c1)O2 (stereo unspecified) | 88.8% (inactive)

Each compound was assayed on SF-268 CNS in the same assay as above. Conditions: 10 µM unless noted.

Row | SMILES | growth
40 | COc1cc(NC(=O)CSc2nc3ccc(Cl)cc3c(=O)n2-c2ccc(F)cc2)cc(OC)c1OC | 79.8% (inactive)
41 | Cc1ccc(C(=O)Nc2ccc(CN3CCN(C)CC3)c(C(F)(F)F)c2)cc1C#Cc1cnc(N)c2ccc(F)cc12 | -75.2% (active)
42 | FC(F)(F)c1cccc(-c2[nH]ncc2-c2nnnn2-c2ccccc2)c1 | 66.4% (inactive)
43 | COc1cc(CCNc2cnc3cc(N)cc(N)c3n2)cc(OC)c1 | 109% (inactive)
44 | CCOC(=O)CNS(=O)(=O)CC(=O)c1ccccc1 | 124% (inactive)
45 | O=C(Nc1ccc(Cl)cn1)C1(c2ccccc2)CCCCC1 | 108% (inactive)
46 | Brc1c(-c2ccncc2)nc2n1CCS2 | 107% (inactive)
47 | O=C(Nc1cccc(Cn2c(=O)[nH]c3ccc(Oc4ncccn4)cc3c2=O)c1)c1ccc(Cl)cc1 | 56.8% (inactive)
48 | CC(=O)c1cc(Nc2cc(C)nc(N)n2)cc(C(C)=O)c1 | 99.8% (inactive)
49 | O=C(Nc1cccc(Cn2c(=O)[nH]c3ccc(Oc4ncccn4)cc3c2=O)c1)c1cc(Cl)cc(Cl)c1 | 69.1% (inactive)
50 | CC(C)(C)OC(=O)N1C/C(=C\c2ccccc2)C(=O)/C(=C/c2ccccc2)C1 | 81.4% (inactive)
51 | Nc1cc(N)c2nc(-c3ccccc3)c(NCCc3ccc(Cl)c(Cl)c3)nc2c1 | 0.859% (active)
52 | O=C(Nn1cnc2ccccc21)N1CCCC1 | 117% (inactive)
53 | O=C(Nc1cccc(Cn2c(=O)[nH]c3ccc(Oc4ncccn4)cc3c2=O)c1)c1cccc(F)c1 | 74.1% (inactive)
54 | O=C1NCCN1/N=C/c1c(Cl)nc2n1CCS2 | 113% (inactive)
55 | CC(=O)N1N=C(c2ccc(Cl)cc2)CC1c1cn(-c2ccccc2)nc1-c1ccc([N+](=O)[O-])cc1 (stereo unspecified) | 102% (inactive)
56 | Cc1c([C@H](C(Cl)Cl)[C@H](O)[C@H]2C[C@H](C)C(=O)O2)ccc2c1C(=O)[C@H]1[C@H]2C[C@@H](Br)[C@@]23O[C@@H](CO[C@H]2O)CC13C (stereo partly specified) | 33% (inactive)
57 | COc1cc2oc(-c3ccc(NC(=O)c4ccccc4)cc3)cc(=O)c2c(OC)c1OC | 77.5% (inactive)
58 | N#Cc1c(N)nc(Nc2nc3ccccc3[nH]2)nc1-c1ccc(Cl)cc1 | 101% (inactive)

Row | SMILES | growth
59 | COc1cc(N)c2nccc(C)c2c1OC | 114% (inactive)
60 | COc1cc(OC)c2c(=O)cc(-c3ccccc3)oc2c1 | 104% (inactive)
61 | C/C=C(/C)C(=O)OC1C=C(CO)C(=O)C(OC(=O)/C(C)=C\C)C1C(C)C (stereo unspecified) | -57.3% (active)
62 | Cc1nn(-c2ccccc2)c(N)c1N=C1NC(=O)/C(=C/c2ccc(Cl)cc2)S1 | 83.7% (inactive)
63 | COCC(=O)NNc1[nH]c(-c2ccc(OC)cc2)cc1C#N | 119% (inactive)
64 | Cc1ncc(C(=O)Nc2ccc(CN3CCN(C)CC3)c(C(F)(F)F)c2)cc1C#Cc1cnc(NC2CC2)c2ncccc12 | -72.7% (active)
65 | CCCOC(=O)c1c(C)n(C)c2scc[n+]12 | 89.3% (inactive)
66 | Cc1ccc2c(O)c(O)cc(NC(C)CCCN)c2n1 (stereo unspecified) | 92.2% (inactive)
67 | CC(=O)N(N=O)c1ccc([N+](=O)[O-])cc1Cl | 78.5% (inactive)
68 | Cc1ccc2c(c1)C(=O)CCS2 | 112% (inactive)
69 | O=C(O)/C(Br)=C/c1c[nH]c2ccc(Br)cc12 | 124% (inactive)
70 | COc1ccc(-n2nnnc2-c2cn[nH]c2C(F)(F)F)cc1 | 109% (inactive)
71 | COc1ccc(C2C3(C#N)C(N)=NC(=C(C#N)C#N)C23C#N)cc1OC (stereo unspecified) | 121% (inactive)
72 | CCOC(=O)c1cc(-c2ccc(OC)cc2)[nH]c1NNC(=O)CCOC | 121% (inactive)
73 | O=C(NCCCl)Nc1nccnc1OCc1ccc(F)cc1 | 99.2% (inactive)
74 | CC1=C(C)C(=O)C(C(C)C2=C(C)C(=O)C(C)=C(C)C2=O)=C(C)C1=O | 101% (inactive)
75 | COc1cc(NC(C)CCCN)c2nccc(C)c2c1OC (stereo unspecified) | 126% (inactive)
76 | COc1cc2c(c(OC)c1OC)C(=O)CC(c1cccc(C(=O)Nc3cccc(Br)c3)c1)O2 (stereo unspecified) | 73.6% (inactive)
